Assay results taken from article PMC7862700, “An all-to-all approach to the identification of sequence-specific readers for epigenetic DNA modifications on cytosine”.

Key:
Experiment in all cases: DAPPL (digital affinity profiling via proximity ligation, sequencing); 10 mM Tris-HCl pH 7.5, 50 mM NaCl, 1 mM DTT, 4% glycerol, room temperature, 30 min; GST-TFs on glutathione beads, 16-mer random dsDNA library, 0.1% formaldehyde crosslink after washing; high values mean tight binding
FLI1 = molecular target: T1, FLI1 (Homo sapiens, UniProt Q01543 1-452); conditions: protein: recombinant; tags: N-terminal GST; dsDNA, one strand shown
T1 sequence: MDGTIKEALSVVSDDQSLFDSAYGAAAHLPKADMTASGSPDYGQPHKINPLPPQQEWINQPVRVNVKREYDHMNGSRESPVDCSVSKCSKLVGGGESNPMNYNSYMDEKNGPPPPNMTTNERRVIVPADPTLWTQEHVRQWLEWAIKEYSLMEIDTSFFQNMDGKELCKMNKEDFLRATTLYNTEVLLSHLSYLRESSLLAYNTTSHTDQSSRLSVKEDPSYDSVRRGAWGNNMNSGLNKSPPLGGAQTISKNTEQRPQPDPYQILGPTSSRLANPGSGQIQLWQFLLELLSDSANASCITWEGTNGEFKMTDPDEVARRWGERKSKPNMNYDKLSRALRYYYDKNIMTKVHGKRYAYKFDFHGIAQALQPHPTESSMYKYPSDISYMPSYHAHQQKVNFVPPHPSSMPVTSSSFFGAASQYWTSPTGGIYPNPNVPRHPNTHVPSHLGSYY
Method in brief: (§1)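 A tag-only sample was pooled with DNA-barcoded human transcription factors that had been expressed in yeast as GST fusions and captured on glutathione beads. The pools were incubated for 30 min at room temperature with 200 nmole of a random double-stranded 16-mer DNA library in Tris/NaCl/DTT/glycerol buffer, then washed, crosslinked with 0.1% formaldehyde, proximity-ligated (BsaI/T4 ligase, 1 h, 37 °C), PCR-amplified and sequenced on an Illumina NextSeq500. Binding signal is each hexamer's read frequency for a factor divided by its frequency for the tag-only sample.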

ELK1 = molecular target: T2, ELK1 (Homo sapiens, UniProt P19419 1-428); conditions: protein: recombinant; tags: N-terminal GST; dsDNA, one strand shown
T2 sequence: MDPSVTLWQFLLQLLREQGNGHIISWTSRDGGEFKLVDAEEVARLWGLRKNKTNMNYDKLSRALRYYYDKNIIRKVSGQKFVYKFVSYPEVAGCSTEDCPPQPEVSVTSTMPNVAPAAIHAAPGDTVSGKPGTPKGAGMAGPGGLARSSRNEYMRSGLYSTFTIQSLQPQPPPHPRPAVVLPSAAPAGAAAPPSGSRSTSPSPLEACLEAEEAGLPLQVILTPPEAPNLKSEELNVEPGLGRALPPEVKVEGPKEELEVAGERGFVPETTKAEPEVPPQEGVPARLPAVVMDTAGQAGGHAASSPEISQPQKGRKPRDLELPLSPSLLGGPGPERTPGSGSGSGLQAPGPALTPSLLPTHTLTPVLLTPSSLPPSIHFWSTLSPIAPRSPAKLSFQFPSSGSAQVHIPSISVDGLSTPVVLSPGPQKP
Method in brief: as §1

GABPA = molecular target: T3, GABPA (Homo sapiens, UniProt Q06546 1-454); conditions: protein: recombinant; tags: N-terminal GST; dsDNA, one strand shown
T3 sequence: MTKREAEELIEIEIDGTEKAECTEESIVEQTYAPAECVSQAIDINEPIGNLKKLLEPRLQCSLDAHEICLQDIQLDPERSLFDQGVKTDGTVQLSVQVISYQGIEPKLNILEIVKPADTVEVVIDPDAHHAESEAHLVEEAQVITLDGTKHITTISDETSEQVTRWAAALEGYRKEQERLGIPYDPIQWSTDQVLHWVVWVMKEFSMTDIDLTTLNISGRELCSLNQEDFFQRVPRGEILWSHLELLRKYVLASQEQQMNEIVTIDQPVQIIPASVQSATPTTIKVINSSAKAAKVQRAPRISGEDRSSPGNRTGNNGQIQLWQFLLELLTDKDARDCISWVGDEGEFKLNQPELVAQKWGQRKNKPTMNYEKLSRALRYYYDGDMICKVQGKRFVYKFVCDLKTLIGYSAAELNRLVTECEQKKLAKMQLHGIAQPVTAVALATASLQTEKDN
Method in brief: as §1

ERG = molecular target: T4, ERG (Homo sapiens, UniProt P11308 1-479); conditions: protein: recombinant; tags: N-terminal GST; dsDNA, one strand shown
T4 sequence: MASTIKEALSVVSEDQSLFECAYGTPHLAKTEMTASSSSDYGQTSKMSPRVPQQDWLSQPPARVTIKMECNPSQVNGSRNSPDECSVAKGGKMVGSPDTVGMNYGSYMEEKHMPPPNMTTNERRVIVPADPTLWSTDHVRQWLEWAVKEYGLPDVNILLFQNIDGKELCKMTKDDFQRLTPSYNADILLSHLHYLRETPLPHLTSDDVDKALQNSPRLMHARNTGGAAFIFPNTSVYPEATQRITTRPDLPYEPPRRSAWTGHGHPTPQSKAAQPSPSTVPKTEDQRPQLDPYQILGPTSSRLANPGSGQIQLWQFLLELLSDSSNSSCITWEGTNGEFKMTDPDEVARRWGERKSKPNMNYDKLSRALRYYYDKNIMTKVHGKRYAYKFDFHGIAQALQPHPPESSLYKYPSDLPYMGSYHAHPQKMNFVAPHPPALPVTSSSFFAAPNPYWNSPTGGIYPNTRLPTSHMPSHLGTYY
Method in brief: as §1

ELF1 = ELF1 (Homo sapiens, UniProt P32519 1-619); conditions: protein: recombinant; tags: N-terminal GST; dsDNA, one strand shown
Method in brief: as §1

EHF = molecular target: T5, EHF (Homo sapiens, UniProt Q9NZC4 1-300); conditions: protein: recombinant; tags: N-terminal GST; dsDNA, one strand shown
T5 sequence: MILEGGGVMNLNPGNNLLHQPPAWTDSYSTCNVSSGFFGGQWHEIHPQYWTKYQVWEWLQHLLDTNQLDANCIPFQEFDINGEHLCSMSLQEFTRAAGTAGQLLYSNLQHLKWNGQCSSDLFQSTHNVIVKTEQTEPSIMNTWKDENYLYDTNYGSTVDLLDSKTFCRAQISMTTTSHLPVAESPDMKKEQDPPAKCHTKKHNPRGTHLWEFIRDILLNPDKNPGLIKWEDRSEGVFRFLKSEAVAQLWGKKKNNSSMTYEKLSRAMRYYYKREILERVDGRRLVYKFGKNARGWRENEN
Method in brief: as §1

SPI1 = SPI1 (Homo sapiens, UniProt P17947 1-270); conditions: protein: recombinant; tags: N-terminal GST; dsDNA, one strand shown
Method in brief: as §1

SPIB = SPIB (Homo sapiens, UniProt Q01892 1-262); conditions: protein: recombinant; tags: N-terminal GST; dsDNA, one strand shown
Method in brief: as §1

ELK3 = molecular target: T6, ELK3 (Homo sapiens, UniProt P41970 1-407); conditions: protein: recombinant; tags: N-terminal GST; dsDNA, one strand shown
T6 sequence: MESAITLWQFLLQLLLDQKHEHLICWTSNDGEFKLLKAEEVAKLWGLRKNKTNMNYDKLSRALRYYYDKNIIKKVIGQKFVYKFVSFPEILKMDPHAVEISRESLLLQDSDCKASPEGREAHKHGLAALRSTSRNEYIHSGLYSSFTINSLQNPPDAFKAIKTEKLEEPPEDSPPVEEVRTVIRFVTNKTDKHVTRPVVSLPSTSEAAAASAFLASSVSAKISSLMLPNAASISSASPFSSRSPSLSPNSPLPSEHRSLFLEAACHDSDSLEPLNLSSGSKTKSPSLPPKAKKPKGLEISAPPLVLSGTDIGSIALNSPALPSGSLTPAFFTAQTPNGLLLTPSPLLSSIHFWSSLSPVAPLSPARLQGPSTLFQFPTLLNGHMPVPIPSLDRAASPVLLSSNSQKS
Method in brief: as §1

FEV = molecular target: T7, FEV (Homo sapiens, UniProt Q99581 1-238); conditions: protein: recombinant; tags: N-terminal GST; dsDNA, one strand shown
T7 sequence: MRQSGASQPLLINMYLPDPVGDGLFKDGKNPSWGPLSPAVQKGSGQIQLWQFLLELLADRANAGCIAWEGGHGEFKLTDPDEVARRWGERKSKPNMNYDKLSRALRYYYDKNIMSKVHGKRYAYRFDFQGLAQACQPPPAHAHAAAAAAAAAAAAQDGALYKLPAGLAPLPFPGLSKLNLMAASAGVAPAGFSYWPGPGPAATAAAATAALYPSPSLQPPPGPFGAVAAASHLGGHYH
Method in brief: as §1

ETV5 = ETV5 (Homo sapiens, UniProt P41161 1-510); conditions: protein: recombinant; tags: N-terminal GST; dsDNA, one strand shown
Method in brief: as §1

HSF1 = HSF1 (Homo sapiens, UniProt Q00613 1-529); conditions: protein: recombinant; tags: N-terminal GST; chain copies: 3; dsDNA, one strand shown
Method in brief: as §1

SPIC = molecular target: T8, SPIC (Homo sapiens, UniProt Q8N5J4 1-248); conditions: protein: recombinant; tags: N-terminal GST; dsDNA, one strand shown
T8 sequence: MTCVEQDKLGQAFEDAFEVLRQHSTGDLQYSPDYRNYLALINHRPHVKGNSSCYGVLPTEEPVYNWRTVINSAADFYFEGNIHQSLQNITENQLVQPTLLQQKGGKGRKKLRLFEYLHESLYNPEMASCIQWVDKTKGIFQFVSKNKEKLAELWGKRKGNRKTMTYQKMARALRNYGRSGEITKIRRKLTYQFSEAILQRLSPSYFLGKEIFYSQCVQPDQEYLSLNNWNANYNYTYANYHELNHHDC
Method in brief: as §1

ELF4 = ELF4 (Homo sapiens, UniProt Q99607 1-663); conditions: protein: recombinant; tags: N-terminal GST; dsDNA, one strand shown
Method in brief: as §1

ELK4 = molecular target: T9, ELK4 (Homo sapiens, UniProt P28324-2 1-405); conditions: protein: recombinant; tags: N-terminal GST; dsDNA, one strand shown
T9 sequence: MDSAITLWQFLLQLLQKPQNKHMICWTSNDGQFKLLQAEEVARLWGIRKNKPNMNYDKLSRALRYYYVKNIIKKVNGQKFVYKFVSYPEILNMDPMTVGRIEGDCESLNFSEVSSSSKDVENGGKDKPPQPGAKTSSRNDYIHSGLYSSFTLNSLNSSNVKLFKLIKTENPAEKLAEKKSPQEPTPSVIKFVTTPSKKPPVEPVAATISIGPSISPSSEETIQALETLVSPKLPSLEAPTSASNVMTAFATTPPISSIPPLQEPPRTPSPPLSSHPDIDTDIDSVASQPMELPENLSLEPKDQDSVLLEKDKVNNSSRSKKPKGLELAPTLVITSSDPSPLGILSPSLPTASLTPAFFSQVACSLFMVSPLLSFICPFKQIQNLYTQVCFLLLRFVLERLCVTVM
Method in brief: as §1

ETV2 = molecular target: T10, ETV2 (Homo sapiens, UniProt O00321 1-342); conditions: protein: recombinant; tags: N-terminal GST; dsDNA, one strand shown
T10 sequence: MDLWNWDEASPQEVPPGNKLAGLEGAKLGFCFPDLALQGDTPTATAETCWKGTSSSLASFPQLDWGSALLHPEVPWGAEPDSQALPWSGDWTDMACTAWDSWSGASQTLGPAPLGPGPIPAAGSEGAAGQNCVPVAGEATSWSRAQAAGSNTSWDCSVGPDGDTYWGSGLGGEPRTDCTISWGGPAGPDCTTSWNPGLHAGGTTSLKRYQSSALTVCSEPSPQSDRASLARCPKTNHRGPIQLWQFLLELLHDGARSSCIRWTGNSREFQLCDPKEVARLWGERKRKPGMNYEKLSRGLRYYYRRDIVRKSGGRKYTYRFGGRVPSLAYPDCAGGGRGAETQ
Method in brief: as §1

ELF3 = molecular target: T11, ELF3 (Homo sapiens, UniProt P78545 1-371); conditions: protein: recombinant; tags: N-terminal GST; dsDNA, one strand shown
T11 sequence: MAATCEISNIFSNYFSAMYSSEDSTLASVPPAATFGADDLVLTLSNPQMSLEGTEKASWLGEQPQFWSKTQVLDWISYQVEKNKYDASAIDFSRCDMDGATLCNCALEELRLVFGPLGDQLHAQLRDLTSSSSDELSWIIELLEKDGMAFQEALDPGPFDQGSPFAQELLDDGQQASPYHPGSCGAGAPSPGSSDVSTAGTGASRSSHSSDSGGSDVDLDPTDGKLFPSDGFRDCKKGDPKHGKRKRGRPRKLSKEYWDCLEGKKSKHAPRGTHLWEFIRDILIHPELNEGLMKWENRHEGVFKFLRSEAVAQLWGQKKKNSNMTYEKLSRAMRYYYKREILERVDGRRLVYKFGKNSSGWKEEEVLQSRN
Method in brief: as §1

CRX = CRX (Homo sapiens, UniProt O43186 1-299); conditions: protein: recombinant; tags: N-terminal GST; dsDNA, one strand shown
Method in brief: as §1

ETV1 = ETV1 (Homo sapiens, UniProt P50549 1-477); conditions: protein: recombinant; tags: N-terminal GST; dsDNA, one strand shown
Method in brief: as §1

Sequence of HSF1 (Q00613 whole entry): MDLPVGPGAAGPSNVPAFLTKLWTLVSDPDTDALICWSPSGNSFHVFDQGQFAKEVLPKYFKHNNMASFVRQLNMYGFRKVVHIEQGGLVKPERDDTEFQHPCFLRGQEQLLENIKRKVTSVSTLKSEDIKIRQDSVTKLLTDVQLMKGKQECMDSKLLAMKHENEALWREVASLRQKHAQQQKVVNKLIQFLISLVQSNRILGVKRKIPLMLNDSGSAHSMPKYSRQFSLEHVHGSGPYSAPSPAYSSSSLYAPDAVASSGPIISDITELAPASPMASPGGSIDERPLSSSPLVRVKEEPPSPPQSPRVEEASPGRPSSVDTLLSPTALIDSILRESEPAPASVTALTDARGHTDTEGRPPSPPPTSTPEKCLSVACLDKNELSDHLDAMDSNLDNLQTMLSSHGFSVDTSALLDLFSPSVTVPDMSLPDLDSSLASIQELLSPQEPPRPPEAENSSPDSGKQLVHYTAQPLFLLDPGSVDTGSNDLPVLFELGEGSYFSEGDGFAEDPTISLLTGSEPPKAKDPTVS
Sequence of ELF4 (Q99607 whole entry): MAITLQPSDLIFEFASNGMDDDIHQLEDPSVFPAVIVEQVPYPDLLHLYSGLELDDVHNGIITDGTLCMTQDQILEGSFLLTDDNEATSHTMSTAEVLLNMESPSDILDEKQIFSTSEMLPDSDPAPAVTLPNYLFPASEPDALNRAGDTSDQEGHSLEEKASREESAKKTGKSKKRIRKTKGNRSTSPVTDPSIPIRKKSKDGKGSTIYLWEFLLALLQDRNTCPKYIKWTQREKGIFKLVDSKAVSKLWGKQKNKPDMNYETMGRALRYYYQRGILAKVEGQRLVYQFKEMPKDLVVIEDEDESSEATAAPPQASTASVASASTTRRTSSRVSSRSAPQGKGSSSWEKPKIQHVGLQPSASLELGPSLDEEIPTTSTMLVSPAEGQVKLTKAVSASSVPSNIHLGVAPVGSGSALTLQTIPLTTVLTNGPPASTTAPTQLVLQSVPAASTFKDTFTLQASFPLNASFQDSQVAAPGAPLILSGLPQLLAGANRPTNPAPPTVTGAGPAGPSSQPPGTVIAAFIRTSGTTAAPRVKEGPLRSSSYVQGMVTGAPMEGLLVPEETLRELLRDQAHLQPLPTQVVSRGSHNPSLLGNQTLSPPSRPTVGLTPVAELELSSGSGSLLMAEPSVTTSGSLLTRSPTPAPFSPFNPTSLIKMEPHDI
Sequence of CRX (O43186 whole entry): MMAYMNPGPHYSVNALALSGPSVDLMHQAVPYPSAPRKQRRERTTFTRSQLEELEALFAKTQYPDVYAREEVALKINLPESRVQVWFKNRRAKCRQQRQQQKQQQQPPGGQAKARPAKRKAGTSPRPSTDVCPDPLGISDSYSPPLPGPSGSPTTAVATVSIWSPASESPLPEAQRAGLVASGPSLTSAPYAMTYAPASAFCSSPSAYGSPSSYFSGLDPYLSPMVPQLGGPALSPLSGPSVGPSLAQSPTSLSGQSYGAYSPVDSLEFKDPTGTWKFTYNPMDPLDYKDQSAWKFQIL
Sequence of ELF1 (P32519 whole entry): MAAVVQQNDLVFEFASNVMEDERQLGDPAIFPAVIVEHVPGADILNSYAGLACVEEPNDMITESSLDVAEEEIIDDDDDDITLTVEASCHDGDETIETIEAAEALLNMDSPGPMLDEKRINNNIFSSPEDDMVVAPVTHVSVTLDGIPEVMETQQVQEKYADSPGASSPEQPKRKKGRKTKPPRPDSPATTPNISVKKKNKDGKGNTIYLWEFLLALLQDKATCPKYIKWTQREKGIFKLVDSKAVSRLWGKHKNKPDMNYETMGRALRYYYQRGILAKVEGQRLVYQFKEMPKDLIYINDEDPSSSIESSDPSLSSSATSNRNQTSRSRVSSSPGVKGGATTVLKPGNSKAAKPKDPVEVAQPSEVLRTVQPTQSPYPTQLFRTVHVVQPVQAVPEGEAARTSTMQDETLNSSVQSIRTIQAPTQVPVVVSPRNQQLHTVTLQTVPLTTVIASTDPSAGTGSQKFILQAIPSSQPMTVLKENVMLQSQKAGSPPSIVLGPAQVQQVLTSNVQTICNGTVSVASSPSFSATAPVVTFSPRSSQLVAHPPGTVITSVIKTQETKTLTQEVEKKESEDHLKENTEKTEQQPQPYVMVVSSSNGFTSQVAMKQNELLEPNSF
Sequence of SPIB (Q01892 whole entry): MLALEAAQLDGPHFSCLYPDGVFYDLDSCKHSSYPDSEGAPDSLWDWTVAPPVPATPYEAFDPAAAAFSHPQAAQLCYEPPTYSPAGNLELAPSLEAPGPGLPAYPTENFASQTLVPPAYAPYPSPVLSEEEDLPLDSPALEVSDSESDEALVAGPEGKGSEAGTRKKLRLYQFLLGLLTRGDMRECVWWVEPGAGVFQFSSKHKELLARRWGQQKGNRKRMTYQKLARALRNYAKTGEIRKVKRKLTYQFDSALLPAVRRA
Sequence of ETV1 (P50549 whole entry): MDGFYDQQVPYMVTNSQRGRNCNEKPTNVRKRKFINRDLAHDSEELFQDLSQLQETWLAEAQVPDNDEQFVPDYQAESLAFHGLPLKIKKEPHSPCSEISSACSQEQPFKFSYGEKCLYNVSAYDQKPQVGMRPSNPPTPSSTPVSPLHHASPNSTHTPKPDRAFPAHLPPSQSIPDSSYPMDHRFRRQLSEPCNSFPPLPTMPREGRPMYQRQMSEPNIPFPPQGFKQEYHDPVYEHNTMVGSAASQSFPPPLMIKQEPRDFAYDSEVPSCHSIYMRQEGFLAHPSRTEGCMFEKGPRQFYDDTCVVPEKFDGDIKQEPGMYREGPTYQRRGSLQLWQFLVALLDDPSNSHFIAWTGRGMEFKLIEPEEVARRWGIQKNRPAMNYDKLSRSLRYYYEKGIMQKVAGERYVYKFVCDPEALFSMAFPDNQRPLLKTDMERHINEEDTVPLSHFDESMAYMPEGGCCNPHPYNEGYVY
Sequence of ETV5 (P41161 whole entry): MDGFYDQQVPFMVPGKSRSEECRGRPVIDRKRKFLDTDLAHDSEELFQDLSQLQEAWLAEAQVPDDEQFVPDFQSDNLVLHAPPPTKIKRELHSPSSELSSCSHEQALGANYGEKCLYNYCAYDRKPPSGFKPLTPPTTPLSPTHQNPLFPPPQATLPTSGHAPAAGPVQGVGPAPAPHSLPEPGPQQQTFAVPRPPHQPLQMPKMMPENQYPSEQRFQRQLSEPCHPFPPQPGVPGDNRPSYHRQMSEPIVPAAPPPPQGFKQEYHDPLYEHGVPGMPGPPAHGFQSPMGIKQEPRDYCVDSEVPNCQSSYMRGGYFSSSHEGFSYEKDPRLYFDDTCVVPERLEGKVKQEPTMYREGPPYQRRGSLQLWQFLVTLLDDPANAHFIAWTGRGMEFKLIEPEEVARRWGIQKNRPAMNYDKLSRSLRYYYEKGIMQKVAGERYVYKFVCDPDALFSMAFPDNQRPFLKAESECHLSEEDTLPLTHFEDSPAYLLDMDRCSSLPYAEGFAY

## TTTTAC
FLI1
  binding signal: 1.45 fold enrichment (6-mer frequency, TF over GST control)
ELK1
  binding signal: 1.27 fold enrichment (6-mer frequency, TF over GST control)
GABPA
  binding signal: 1.33 fold enrichment (6-mer frequency, TF over GST control)
ERG
  binding signal: 1.3 fold enrichment (6-mer frequency, TF over GST control)
ELF1
  binding signal: 1.39 fold enrichment (6-mer frequency, TF over GST control)
EHF
  binding signal: 1.45 fold enrichment (6-mer frequency, TF over GST control)
SPI1
  binding signal: 1.37 fold enrichment (6-mer frequency, TF over GST control)
SPIB
  binding signal: 1.4 fold enrichment (6-mer frequency, TF over GST control)
ELK3
  binding signal: 1.39 fold enrichment (6-mer frequency, TF over GST control)
FEV
  binding signal: 1.37 fold enrichment (6-mer frequency, TF over GST control)
ETV5
  binding signal: 1.36 fold enrichment (6-mer frequency, TF over GST control)
HSF1
  binding signal: 1.37 fold enrichment (6-mer frequency, TF over GST control)
SPIC
  binding signal: 1.4 fold enrichment (6-mer frequency, TF over GST control)
ELF4
  binding signal: 1.37 fold enrichment (6-mer frequency, TF over GST control)
ELK4
  binding signal: 1.41 fold enrichment (6-mer frequency, TF over GST control)
ETV2
  binding signal: 1.37 fold enrichment (6-mer frequency, TF over GST control)
ELF3
  binding signal: 1.4 fold enrichment (6-mer frequency, TF over GST control)
CRX
  binding signal: 1.51 fold enrichment (6-mer frequency, TF over GST control)
ETV1
  binding signal: 1.46 fold enrichment (6-mer frequency, TF over GST control)
